Compound activity deposited in PubChem BioAssay by National Center for Advancing Translational Sciences (NCATS).
HCMV inh – qHTS Assay for inhibitors of the human cytomegalovirus (HCMV); HFF cells, HCMV-luciferase reporter, 72 h; hits give low values; activity change, negative = inhibition, % at 57.5 µM; actives 4.5% (n = 410,000); AID 1259415, 2018; in the data active = activity change below about -60%; inconclusive = no clear call, values can overlap the other calls; inactive = above about -39%
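Two compound doses tested in HFFs infected with HCMV-luciferase, MOI 1 PFU/cell, 72 h at 37C. Lysate luminescence read with OneGlo; data normalized against buffer-only and 10uM Salinomycin inhibitor controls.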
VACV Venus inh – qHTS for Stage-Specific Inhibitors of Vaccinia Orthopoxvirus: Venus Reporter Primary qHTS. Potency, µM (titrated, usually from 36.5 µM), for inactives: at the highest dose activity change, negative = inhibition, most hits filed as inhibitors. actives 0.46% (n = 330,000). Vaccinia virus Venus reporter expression, fluorescence; calls by dose curve; tested in A549 cells; also: potency is read from the fitted curve at half-maximal effect; nearly all actives have a fitted effect of over 30% in size
TbPYK inhibitor – qHTS of Trypanosoma Brucei Inhibitors | Potency, µM (titrated, usually from 76.8 µM), inactives show at the highest dose activity, negative = inhibition, hits mostly inhibitors | TbPYK enzyme, Kinase-Glo Plus ATP luminescence, 45 min | actives 0.12% (n = 410,000) | AID 624173, 2012; also: potency is read from the fitted curve at half-maximal effect; nearly all actives have a fitted effect of over 50% in size
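TbPYK + substrate in 50 mM TEA pH 7.2, 100 mM KCl, 10 mM MgCl2, 0.05% BSA, 0.01% Tween-20; cpd pinned; ADP 130 uM final; 45 min RT; Kinase-Glo Plus 10 min; luminescence endpoint.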
LmPK inhibitor – qHTS Assay for Inhibitors of Leishmania Mexicana Pyruvate Kinase (LmPK). purified LmPK, Kinase-Glo ATP luminescence, 1 h. Potency, µM (doses to about 57.5 µM), without a hit: at the highest dose activity change, negative = inhibition, most hits filed as inhibitors. actives 0.37% (n = 290,000). Q27686; also: potency is read from the fitted curve at half-maximal effect
Target sequence (Q27686 whole entry, looked up): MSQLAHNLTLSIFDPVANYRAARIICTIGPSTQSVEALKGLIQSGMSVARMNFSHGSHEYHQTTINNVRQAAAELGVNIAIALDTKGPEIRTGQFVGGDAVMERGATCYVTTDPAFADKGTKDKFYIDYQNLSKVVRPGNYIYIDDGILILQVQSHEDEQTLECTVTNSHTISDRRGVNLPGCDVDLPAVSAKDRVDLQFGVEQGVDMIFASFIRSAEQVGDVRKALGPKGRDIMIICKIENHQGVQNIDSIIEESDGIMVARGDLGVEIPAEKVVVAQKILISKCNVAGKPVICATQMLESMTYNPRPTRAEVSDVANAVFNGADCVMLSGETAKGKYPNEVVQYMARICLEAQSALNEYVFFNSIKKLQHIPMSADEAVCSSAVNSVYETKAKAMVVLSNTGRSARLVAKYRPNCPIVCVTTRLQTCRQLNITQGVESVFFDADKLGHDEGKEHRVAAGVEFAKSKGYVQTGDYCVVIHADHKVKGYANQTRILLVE
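0.1 nM LmPK, 0.5 mM PEP, 0.1 mM ADP; 50 mM imidazole pH 7.2, 7 mM MgCl2, 50 mM KCl; 1 h RT. Kinase-Glo luminescence readout, normalized to no-enzyme (full inhibition) and uninhibited wells.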
Vaccinia mCherry – qHTS for Stage-Specific Inhibitors of Vaccinia Orthopoxvirus: mCherry Reporter Primary qHTS; Vaccinia virus mCherry reporter infection, fluorescence; Potency, µM (titrated, usually from 36.5 µM), without a hit: top-dose activity change, negative = inhibition, hits mostly inhibitors; actives 0.63% (n = 310,000); calls by dose curve; tested in A549 cells; also: potency is read from the fitted curve at half-maximal effect; nearly all actives have a fitted effect of over 35% in size
* marks the source's active call; other numbers are inactive results. A selection: hits, their analogues and other compounds. The true share with any hit is near 5%. Unless noted, calls follow the shape of the dose curve; as a rule, active = well fitted curve in the direction sought with a large enough effect; inconclusive = small, poorly fitted or top-dose-only effect, or another doubt; inactive = no such curve, though single readings can be large; an effect the other way counts as inactive or inconclusive. % is scaled to controls: 0 for no effect and ±100 for the full control effect.

Cc1ccc(NC(=O)/C(C#N)=C/c2cn(CC(=O)NCc3ccco3)c3ccccc23)cc1C was read as HCMV inh inconclusive, VACV Venus inh 1.3%, TbPYK inhibitor -2.5%, LmPK inhibitor 0.0% and Vaccinia mCherry -11.9%.
`Nc1ccc2nc(-c3ccccn3)[nH]c2c1` gave HCMV inh 62.8, VACV Venus inh -18.1%, TbPYK inhibitor -13.9% and LmPK inhibitor 20µM*.
Screening CN(CCCC(=O)Nc1ccccc1F)S(=O)(=O)c1ccc(F)cc1 returned HCMV inh -61.0*, VACV Venus inh -2.4%, TbPYK inhibitor -4.1%, LmPK inhibitor 4.4% and Vaccinia mCherry -8.2%.
COc1cc(/C=C/c2ccc3c(Br)cc(Br)c(O)c3n2)ccc1O was read as HCMV inh -99.7*, TbPYK inhibitor -21.5% and LmPK inhibitor 2.9%.
For COC(=O)[C@]12C[C@H](CC(=O)NCC3CCCCC3)C(=O)N(Cc3ccccc3)C1=C[C@H](C(C)(C)C)O[C@@H]2C the results were HCMV inh -33.0.
Screening COC(=O)c1[nH]c2cc(OC)ccc2c1NC(=O)CCN1CCN(c2ccccc2)CC1 returned HCMV inh -3.0, TbPYK inhibitor 14.7% and LmPK inhibitor 5.9%.
O=C(CSc1ncccc1C(=O)O)NC1CCCCC1 was read as HCMV inh -25.3, TbPYK inhibitor 1.5% and LmPK inhibitor -0.7%.
For O=C(NCc1ccco1)c1ccc(Cl)c(S(=O)(=O)N2CCc3ccccc32)c1 the results were HCMV inh -81.8*, VACV Venus inh -23.0%, TbPYK inhibitor 3.3%, LmPK inhibitor -1.6% and Vaccinia mCherry inconclusive.
For O=C(CSc1nc2ccccc2c(=O)n1-c1ccccc1)N1CCC1 the results were HCMV inh -27.2, VACV Venus inh -3.0%, TbPYK inhibitor -13.1%, LmPK inhibitor 0.1% and Vaccinia mCherry -3.4%.
Screening Cn1nnnc1SCCNCc1ccc(OCc2ccccc2)cc1 returned HCMV inh -0.6, VACV Venus inh 1.2%, TbPYK inhibitor 0.8% and Vaccinia mCherry -7.5%.
For Cc1sc2ncnc(NCCN3CCOCC3)c2c1C the results were HCMV inh -76.3*, TbPYK inhibitor 27.9% and LmPK inhibitor -4.7%.
C[C@H](NC(=O)c1ncn2c1c(=O)[nH]c1ccc(Br)cc12)c1ccccc1 was read as HCMV inh inconclusive, VACV Venus inh 12.6µM*, TbPYK inhibitor 1.4% and Vaccinia mCherry inconclusive.
Screening O=C(Nc1ccc([N+](=O)[O-])cc1)c1nc[nH]c1C(=O)NC1CCCCC1 returned HCMV inh -17.5, TbPYK inhibitor 0.9% and LmPK inhibitor -1.4%.
Screening CCCCCN1C=CC(=C2C(=O)c3ccccc3C2=O)C=C1 returned HCMV inh -90.4*, VACV Venus inh -10.9%, TbPYK inhibitor inconclusive, LmPK inhibitor inconclusive and Vaccinia mCherry inactive.
CCn1c(=O)c(=O)[nH]c2cc(C(=O)NCC3CCCCC3)ccc21 was read as HCMV inh inconclusive, VACV Venus inh 24.8%, TbPYK inhibitor -4.3%, LmPK inhibitor -0.9% and Vaccinia mCherry -10.5%.
Screening CN(C)CCCN(C(=O)c1ccc(C(=O)c2ccccc2)cc1)c1nc2c(F)cccc2s1 returned HCMV inh -29.0, VACV Venus inh -18.2%, TbPYK inhibitor -1.3%, LmPK inhibitor -1.0% and Vaccinia mCherry -20.9%.
Screening Cn1c(SCc2cccc([N+](=O)[O-])c2)nc2c(c1=O)SCC2 returned HCMV inh -72.0*, VACV Venus inh -8.2%, TbPYK inhibitor 2.9%, LmPK inhibitor 6.6% and Vaccinia mCherry inconclusive.
CCc1cccc(NC(=O)Cn2c3[n+](c4ccc(C(F)(F)F)cc42)CCCCC3)c1 was read as HCMV inh -64.0*, VACV Venus inh -4.6%, TbPYK inhibitor -8.0%, LmPK inhibitor -1.1% and Vaccinia mCherry inactive.
Screening Nc1nc(-c2ccc(-c3ccccc3)cc2)cs1 returned HCMV inh -1.3, VACV Venus inh inconclusive, TbPYK inhibitor -19.6%, LmPK inhibitor -14.4% and Vaccinia mCherry inconclusive.
Screening O=C(Nc1ccc(Br)c(C(F)(F)F)c1)c1ccc(C(F)(F)F)cc1 returned HCMV inh -96.7*, VACV Venus inh inconclusive, TbPYK inhibitor -6.2%, LmPK inhibitor 0.0% and Vaccinia mCherry inconclusive.
For O=C(CSc1nncs1)Nc1cccc2ccccc12 the results were HCMV inh -37.5, VACV Venus inh -11.4%, TbPYK inhibitor 0.4% and Vaccinia mCherry -12.1%.
`N#Cc1ccc(NC(=O)Nc2ccc(Oc3ccc(NC(=O)Nc4ccc(C#N)cc4)cc3)cc2)cc1` gave HCMV inh -82.4*, VACV Venus inh -22.0%, TbPYK inhibitor -6.1%, LmPK inhibitor 3.6% and Vaccinia mCherry inactive.
Nc1ccc2c(c1)C(=O)c1ccccc1-2 was read as HCMV inh 39.3, VACV Venus inh -17.4%, TbPYK inhibitor -2.9% and Vaccinia mCherry inconclusive.
For CCCCNC(=O)C1(C)CCCCN1C(=O)c1ccc(F)cc1Cl (stereo not given) the results were HCMV inh -23.2, VACV Venus inh 4.5%, TbPYK inhibitor 1.1% and Vaccinia mCherry 7.5%.
Screening COc1cccc(/C=N/NC(=O)CNC(=O)c2ccc3c(c2)OCCO3)c1O returned HCMV inh 11.7, VACV Venus inh inconclusive, TbPYK inhibitor -4.6%, LmPK inhibitor -0.8% and Vaccinia mCherry inconclusive.
Screening Cc1ccc(C(C(=O)NCc2ccc(F)cc2)N(Cc2ccco2)C(=O)c2snc(C(N)=O)c2N)o1 (stereo not given) returned HCMV inh -81.5*, VACV Venus inh -16.2%, TbPYK inhibitor -0.9%, LmPK inhibitor 6.8% and Vaccinia mCherry inconclusive.
For Cc1ccc2c(c1)Oc1ccc(NC(=O)CCCl)cc1C(=O)N2 the results were HCMV inh -90.5*, VACV Venus inh inconclusive, TbPYK inhibitor -5.5%, LmPK inhibitor 3.2% and Vaccinia mCherry inconclusive.
Screening COc1cccc(OCc2nnc(-c3cccs3)o2)c1 returned HCMV inh -77.3* and LmPK inhibitor 0.1%.
For CC(=O)c1ccc(NC(=O)c2cc(CC(C)C)nc3ccccc23)cc1 the results were HCMV inh -9.9, TbPYK inhibitor -1.7% and LmPK inhibitor -1.9%.
